Test results: ChEMBL document CHEMBL1961873, “Compounds: GSK PKIS; Assays: Nanosyn kinase panel” (2012)

What was measured:
[1] = target: T1, Inhibitor of nuclear factor kappa-B kinase subunit epsilon (Homo sapiens) (UniProt Q14164); conditions: at 1 µM;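 further: reported values are averaged percent inhibition figures against human IKKε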
T1 sequence (whole entry): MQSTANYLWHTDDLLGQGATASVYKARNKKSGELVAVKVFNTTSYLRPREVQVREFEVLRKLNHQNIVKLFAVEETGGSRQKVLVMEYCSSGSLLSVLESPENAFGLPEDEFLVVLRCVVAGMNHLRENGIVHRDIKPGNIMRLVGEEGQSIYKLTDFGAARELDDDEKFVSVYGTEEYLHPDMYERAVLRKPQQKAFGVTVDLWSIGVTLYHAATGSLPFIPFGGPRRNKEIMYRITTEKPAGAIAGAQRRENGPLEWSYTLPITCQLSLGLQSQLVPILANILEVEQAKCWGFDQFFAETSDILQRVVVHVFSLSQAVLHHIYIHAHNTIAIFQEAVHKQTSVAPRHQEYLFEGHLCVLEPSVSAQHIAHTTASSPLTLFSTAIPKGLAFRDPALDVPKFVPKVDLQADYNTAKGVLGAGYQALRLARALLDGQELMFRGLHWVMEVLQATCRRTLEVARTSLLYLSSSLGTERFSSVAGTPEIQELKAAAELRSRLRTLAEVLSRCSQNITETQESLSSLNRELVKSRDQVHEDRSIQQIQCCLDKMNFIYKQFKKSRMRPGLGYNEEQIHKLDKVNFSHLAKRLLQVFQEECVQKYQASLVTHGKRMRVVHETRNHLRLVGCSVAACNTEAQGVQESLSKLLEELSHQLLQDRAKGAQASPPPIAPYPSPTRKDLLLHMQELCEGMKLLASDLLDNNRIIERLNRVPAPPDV

[2] = target: T2, Serine/threonine-protein kinase Nek1 (Homo sapiens) (UniProt Q96PY6); conditions: at 0.1 µM
T2 sequence (whole entry): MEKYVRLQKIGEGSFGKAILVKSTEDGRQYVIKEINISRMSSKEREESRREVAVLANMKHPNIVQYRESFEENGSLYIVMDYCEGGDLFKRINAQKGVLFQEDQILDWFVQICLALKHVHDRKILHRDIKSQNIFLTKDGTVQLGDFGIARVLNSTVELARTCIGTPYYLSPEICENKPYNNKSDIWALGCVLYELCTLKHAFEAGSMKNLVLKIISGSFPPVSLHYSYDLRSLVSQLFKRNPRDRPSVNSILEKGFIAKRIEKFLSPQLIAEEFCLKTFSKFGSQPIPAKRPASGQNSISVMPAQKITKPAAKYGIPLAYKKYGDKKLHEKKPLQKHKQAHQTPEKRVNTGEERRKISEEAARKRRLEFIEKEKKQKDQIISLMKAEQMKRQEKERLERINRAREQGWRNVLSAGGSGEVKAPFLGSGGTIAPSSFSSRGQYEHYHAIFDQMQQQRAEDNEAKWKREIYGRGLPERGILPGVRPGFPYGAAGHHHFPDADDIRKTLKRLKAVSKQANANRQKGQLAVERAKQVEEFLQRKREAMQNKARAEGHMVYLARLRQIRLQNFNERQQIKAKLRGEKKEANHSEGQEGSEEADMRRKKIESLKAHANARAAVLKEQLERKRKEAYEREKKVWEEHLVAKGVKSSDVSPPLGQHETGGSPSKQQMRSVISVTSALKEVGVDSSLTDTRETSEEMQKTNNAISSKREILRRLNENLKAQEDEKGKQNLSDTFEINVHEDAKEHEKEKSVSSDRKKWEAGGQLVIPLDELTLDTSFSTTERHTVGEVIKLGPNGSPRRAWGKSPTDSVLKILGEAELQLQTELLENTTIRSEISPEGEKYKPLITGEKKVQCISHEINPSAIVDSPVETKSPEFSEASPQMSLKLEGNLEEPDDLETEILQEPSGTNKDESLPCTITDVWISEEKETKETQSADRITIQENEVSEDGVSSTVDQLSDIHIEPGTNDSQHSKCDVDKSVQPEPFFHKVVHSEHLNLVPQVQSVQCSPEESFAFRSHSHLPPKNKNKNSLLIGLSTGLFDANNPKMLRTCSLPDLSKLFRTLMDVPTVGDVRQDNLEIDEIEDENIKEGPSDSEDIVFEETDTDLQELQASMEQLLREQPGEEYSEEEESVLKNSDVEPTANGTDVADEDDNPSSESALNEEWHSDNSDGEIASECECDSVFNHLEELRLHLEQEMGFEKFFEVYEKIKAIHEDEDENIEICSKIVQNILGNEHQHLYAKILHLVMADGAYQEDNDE

[3] = target: T2, Serine/threonine-protein kinase Nek1 (Homo sapiens); conditions: at 1 µM
[4] = target: T3, Serine/threonine-protein kinase Nek2 (Homo sapiens) (UniProt P51955); conditions: at 0.1 µM
T3 sequence (whole entry): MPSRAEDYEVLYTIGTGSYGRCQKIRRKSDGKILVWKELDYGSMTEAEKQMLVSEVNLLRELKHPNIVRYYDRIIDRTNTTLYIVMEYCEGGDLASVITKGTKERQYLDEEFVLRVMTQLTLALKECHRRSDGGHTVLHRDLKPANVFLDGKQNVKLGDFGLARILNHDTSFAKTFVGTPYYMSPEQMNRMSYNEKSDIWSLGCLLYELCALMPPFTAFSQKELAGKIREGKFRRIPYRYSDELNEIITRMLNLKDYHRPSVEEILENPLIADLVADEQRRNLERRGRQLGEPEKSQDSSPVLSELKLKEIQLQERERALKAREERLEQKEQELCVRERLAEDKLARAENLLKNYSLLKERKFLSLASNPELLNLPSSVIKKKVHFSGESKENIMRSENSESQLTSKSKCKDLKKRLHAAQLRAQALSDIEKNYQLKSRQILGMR

[5] = target: T3, Serine/threonine-protein kinase Nek2 (Homo sapiens); conditions: at 1 µM
[6] = target: Serine/threonine-protein kinase Nek6 (Homo sapiens) (UniProt Q9HC98); conditions: at 0.1 µM
[7] = target: Serine/threonine-protein kinase Nek6 (Homo sapiens) (UniProt Q9HC98); conditions: at 1 µM
[8] = target: Serine/threonine-protein kinase Nek7 (Homo sapiens) (UniProt Q8TDX7); conditions: at 0.1 µM
[9] = target: Serine/threonine-protein kinase Nek7 (Homo sapiens) (UniProt Q8TDX7); conditions: at 1 µM
[10] = target: T4, Serine/threonine-protein kinase Nek9 (Homo sapiens) (UniProt Q8TD19); conditions: at 0.1 µM
T4 sequence (whole entry): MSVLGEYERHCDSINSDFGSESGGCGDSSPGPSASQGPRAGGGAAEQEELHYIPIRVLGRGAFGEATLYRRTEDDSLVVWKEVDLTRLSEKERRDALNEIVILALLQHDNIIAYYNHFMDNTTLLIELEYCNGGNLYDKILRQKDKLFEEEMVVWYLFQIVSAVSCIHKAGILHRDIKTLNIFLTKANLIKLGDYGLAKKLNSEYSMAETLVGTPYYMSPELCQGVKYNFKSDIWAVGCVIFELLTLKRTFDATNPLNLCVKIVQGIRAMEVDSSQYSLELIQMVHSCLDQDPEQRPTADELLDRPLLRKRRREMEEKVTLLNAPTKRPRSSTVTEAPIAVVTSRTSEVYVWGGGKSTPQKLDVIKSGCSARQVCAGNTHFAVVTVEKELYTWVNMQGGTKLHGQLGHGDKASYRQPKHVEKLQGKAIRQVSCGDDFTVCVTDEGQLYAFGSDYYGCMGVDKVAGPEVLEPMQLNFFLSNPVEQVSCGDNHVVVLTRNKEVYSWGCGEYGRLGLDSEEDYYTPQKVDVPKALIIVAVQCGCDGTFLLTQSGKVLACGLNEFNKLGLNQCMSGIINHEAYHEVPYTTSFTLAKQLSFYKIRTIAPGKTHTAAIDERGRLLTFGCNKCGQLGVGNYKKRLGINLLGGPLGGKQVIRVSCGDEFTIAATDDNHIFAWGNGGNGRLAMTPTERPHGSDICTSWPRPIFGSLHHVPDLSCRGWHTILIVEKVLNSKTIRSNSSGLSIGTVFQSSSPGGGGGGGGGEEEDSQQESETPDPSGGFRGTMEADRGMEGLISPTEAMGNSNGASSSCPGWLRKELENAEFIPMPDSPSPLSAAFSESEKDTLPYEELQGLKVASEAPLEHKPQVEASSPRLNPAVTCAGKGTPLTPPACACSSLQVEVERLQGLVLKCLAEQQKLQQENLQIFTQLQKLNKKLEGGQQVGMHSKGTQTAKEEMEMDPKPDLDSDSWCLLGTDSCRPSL

[11] = target: T4, Serine/threonine-protein kinase Nek9 (Homo sapiens); conditions: at 1 µM
[12] = target: Serine/threonine-protein kinase PLK1 (Homo sapiens) (UniProt P53350); conditions: at 0.1 µM
[13] = target: Serine/threonine-protein kinase PLK1 (Homo sapiens) (UniProt P53350); conditions: at 1 µM
[14] = target: T5, Dual specificity protein kinase TTK (Homo sapiens) (UniProt P33981); conditions: at 0.1 µM
T5 sequence (whole entry): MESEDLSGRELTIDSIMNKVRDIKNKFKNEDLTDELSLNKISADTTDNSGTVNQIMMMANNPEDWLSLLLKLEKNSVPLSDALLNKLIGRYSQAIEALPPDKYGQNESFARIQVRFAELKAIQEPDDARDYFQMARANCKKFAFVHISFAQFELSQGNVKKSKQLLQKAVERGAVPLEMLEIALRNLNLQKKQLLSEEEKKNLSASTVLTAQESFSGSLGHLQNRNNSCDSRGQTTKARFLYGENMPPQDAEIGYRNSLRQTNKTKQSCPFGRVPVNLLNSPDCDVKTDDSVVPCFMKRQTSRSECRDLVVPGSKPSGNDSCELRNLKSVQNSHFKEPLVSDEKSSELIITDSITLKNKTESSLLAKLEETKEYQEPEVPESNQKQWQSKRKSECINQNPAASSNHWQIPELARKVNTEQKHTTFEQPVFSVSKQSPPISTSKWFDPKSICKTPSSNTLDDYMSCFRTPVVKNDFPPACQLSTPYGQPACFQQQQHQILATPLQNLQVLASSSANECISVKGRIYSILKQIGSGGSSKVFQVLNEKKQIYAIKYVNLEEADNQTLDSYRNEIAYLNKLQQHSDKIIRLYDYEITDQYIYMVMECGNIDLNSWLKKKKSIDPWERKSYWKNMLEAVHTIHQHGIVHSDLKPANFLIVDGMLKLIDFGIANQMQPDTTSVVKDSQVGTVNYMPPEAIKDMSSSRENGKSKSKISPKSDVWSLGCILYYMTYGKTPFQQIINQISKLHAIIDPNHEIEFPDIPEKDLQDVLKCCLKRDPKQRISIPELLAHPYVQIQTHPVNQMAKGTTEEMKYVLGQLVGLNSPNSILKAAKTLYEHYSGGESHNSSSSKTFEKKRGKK

[15] = test system: T6, Receptor-type tyrosine-protein kinase FLT3 (Homo sapiens), P36888 [D835Y]; conditions: at 1 µM
T6 sequence (whole entry): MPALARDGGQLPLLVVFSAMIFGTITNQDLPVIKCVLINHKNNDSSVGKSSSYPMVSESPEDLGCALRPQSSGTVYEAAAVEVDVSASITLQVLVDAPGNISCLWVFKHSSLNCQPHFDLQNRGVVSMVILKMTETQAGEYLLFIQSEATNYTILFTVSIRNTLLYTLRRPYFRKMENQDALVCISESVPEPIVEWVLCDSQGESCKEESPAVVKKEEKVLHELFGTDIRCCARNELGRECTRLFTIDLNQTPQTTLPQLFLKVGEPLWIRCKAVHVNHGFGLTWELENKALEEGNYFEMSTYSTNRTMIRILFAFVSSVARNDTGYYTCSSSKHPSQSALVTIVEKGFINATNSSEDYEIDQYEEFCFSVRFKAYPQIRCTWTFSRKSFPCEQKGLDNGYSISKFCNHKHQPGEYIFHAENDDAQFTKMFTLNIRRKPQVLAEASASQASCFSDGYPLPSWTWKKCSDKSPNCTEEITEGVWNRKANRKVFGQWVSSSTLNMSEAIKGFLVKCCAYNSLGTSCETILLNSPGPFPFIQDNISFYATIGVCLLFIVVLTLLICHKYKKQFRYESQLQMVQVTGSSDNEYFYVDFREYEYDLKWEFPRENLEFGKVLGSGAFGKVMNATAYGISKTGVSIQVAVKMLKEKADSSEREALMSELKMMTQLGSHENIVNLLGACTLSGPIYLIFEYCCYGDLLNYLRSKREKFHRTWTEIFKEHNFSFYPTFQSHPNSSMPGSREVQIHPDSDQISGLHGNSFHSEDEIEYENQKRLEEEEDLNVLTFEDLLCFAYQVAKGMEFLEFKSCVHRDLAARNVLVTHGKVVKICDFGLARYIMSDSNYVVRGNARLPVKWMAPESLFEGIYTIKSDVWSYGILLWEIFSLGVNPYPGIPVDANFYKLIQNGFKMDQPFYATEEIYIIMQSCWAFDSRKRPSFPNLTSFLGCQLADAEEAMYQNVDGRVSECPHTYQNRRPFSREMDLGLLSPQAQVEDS

[16] = target: Vascular endothelial growth factor receptor 3 (Homo sapiens) (UniProt P35916); conditions: at 0.1 µM
[17] = target: Vascular endothelial growth factor receptor 3 (Homo sapiens) (UniProt P35916); conditions: at 1 µM
[18] = target: Macrophage colony-stimulating factor 1 receptor (Homo sapiens) (UniProt P07333); conditions: at 0.1 µM
[19] = target: Macrophage colony-stimulating factor 1 receptor (Homo sapiens) (UniProt P07333); conditions: at 1 µM
[20] = target: Tyrosine-protein kinase Fyn (Homo sapiens) (UniProt P06241); conditions: at 0.1 µM
Sequence of Tyrosine-protein kinase Fyn (Homo sapiens) (P06241 2-537 limits assumed): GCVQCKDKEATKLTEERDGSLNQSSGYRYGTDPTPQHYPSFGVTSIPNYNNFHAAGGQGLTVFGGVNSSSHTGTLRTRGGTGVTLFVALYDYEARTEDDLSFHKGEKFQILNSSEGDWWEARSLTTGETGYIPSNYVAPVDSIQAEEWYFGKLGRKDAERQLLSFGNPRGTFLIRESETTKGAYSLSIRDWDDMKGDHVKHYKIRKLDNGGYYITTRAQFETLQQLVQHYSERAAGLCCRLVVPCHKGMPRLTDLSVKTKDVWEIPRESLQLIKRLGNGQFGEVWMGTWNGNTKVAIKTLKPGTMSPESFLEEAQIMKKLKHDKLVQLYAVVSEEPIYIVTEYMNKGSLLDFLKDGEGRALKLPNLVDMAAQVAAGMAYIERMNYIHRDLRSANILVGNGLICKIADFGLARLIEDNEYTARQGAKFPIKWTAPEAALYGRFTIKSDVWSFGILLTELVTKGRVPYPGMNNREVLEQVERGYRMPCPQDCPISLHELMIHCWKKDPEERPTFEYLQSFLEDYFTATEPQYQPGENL

Sequence of Macrophage colony-stimulating factor 1 receptor (Homo sapiens) (P07333 whole entry): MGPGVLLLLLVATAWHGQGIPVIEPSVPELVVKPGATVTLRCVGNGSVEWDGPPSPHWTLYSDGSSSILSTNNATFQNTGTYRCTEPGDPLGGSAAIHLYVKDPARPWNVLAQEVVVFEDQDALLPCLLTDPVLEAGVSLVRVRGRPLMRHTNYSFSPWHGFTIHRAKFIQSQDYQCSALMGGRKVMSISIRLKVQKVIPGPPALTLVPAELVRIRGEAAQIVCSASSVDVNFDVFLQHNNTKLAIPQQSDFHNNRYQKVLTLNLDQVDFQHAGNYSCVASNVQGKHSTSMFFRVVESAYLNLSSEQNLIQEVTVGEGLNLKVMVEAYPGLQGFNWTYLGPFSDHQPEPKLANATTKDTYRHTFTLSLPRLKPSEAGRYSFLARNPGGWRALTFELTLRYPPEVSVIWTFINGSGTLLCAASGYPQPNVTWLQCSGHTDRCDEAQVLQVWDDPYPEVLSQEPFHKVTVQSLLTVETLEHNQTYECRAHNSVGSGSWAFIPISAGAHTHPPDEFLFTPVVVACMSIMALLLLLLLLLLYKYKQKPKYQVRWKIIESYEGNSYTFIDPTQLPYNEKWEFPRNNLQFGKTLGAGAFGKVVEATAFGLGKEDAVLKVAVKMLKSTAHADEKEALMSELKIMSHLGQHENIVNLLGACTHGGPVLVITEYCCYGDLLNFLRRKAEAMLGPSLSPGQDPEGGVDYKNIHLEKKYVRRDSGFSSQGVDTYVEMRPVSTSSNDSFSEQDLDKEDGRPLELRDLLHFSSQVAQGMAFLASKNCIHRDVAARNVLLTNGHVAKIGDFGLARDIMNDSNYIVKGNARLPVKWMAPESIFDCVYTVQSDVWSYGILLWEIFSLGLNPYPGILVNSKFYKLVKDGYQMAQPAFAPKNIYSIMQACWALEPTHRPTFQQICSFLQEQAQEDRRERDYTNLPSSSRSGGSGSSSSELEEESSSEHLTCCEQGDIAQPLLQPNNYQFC
Sequence of Vascular endothelial growth factor receptor 3 (Homo sapiens) (P35916 whole entry): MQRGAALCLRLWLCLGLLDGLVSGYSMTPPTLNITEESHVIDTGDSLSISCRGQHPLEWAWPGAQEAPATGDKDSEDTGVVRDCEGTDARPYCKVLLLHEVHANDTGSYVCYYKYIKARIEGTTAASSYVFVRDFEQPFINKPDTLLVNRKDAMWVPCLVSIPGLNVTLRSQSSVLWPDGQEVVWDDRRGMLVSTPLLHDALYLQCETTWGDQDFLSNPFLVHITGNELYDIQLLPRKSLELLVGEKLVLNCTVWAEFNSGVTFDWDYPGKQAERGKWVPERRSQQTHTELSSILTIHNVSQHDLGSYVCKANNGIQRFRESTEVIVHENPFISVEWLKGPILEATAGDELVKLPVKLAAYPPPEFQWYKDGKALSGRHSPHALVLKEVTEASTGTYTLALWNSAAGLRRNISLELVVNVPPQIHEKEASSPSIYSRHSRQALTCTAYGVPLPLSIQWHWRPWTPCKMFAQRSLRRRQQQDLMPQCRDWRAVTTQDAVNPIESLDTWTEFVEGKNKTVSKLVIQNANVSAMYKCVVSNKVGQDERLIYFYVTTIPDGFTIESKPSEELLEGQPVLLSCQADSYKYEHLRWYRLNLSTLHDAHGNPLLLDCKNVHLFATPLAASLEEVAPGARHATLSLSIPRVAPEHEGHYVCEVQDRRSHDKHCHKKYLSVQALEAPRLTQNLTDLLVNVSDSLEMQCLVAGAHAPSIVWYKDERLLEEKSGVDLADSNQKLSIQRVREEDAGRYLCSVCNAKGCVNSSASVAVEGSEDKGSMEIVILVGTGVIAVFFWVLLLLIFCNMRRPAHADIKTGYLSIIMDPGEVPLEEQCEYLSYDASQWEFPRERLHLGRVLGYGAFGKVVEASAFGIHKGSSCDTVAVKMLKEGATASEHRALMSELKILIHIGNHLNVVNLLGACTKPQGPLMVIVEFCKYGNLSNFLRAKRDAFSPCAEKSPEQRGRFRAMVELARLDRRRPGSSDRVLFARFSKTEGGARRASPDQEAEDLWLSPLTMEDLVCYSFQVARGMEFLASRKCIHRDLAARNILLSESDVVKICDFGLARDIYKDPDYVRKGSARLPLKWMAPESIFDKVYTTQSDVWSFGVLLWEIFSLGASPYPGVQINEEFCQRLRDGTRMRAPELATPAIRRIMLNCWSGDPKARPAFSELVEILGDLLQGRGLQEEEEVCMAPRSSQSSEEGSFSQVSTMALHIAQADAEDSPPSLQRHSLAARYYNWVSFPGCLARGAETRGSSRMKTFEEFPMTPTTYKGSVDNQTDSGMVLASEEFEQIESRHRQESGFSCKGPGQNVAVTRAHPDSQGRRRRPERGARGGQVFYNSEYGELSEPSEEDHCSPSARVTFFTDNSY
Sequence of Serine/threonine-protein kinase PLK1 (Homo sapiens) (P53350 whole entry): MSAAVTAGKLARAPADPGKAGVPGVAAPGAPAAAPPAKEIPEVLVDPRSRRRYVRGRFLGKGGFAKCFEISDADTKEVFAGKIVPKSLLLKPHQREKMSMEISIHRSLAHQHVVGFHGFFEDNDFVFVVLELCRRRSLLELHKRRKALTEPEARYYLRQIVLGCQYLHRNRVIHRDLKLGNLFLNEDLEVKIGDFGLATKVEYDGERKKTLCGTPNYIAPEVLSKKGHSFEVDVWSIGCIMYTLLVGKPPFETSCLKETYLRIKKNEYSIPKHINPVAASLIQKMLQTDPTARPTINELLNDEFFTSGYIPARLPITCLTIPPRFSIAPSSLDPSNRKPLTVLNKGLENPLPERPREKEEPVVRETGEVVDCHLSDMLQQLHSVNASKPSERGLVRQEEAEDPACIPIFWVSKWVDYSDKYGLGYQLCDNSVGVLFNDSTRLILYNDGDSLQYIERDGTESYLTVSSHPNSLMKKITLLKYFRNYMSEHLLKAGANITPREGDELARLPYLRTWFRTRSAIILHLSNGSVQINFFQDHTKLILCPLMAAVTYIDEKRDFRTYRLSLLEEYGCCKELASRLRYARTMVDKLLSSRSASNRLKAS
Sequence of Serine/threonine-protein kinase Nek6 (Homo sapiens) (Q9HC98 whole entry): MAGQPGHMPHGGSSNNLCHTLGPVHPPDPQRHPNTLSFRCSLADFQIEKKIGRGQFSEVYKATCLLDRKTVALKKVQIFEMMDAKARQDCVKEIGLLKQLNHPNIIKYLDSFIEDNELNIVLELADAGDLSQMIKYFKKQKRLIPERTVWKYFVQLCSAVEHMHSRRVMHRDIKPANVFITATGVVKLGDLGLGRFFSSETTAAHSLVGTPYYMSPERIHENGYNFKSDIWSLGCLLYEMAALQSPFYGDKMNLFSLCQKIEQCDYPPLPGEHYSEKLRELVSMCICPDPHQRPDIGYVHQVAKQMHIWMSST
Sequence of Serine/threonine-protein kinase Nek7 (Homo sapiens) (Q8TDX7 whole entry, looked up): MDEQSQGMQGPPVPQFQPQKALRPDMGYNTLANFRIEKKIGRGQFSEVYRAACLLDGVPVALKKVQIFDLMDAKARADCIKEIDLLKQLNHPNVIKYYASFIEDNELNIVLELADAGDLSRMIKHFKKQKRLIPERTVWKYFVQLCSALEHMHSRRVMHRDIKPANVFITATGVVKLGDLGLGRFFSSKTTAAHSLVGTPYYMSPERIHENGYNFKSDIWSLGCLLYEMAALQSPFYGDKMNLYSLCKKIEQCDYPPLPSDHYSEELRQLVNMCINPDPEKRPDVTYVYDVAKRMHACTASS

Compound | inhibition [1] [%] | inhibition [2] [%] | inhibition [3] [%] | inhibition [4] [%] | inhibition [5] [%] | inhibition [6] [%] | inhibition [7] [%] | inhibition [8] [%] | inhibition [9] [%] | inhibition [10] [%] | inhibition [11] [%] | inhibition [12] [%] | inhibition [13] [%] | inhibition [14] [%] | inhibition [15] [%] | inhibition [16] [%] | inhibition [17] [%] | inhibition [18] [%] | inhibition [19] [%] | inhibition [20] [%]
CC1=C(C(=O)Nc2cc(Cl)c3[nH]ncc3c2)C(c2ccc(C(F)(F)F)cc2)CC(=O)N1 (stereo not given) | 5.11 | 2.99 | 3.61 | 4.1 | 4.83 | 2.7 | 2.6 | 4.35 | 3.32 | 5.83 | 8.4 | 4.17 | 4.12 | 5.88 | 1.66 | -0.3 | -1.34 | 5.21 | 1.8 | 0.13
Nc1ncc(-c2cccc(S(N)(=O)=O)c2)c2scc(-c3ccc(F)c(Cl)c3)c12 | 6.28 | 1.83 | 3.98 | 4.7 | 4.74 | 2.28 | 3.81 | 3.41 | -0.15 | 5.04 | -0.67 | 4.55 | 2.5 | 5.8 | -1.46 | 5.73 | 12.6 | 6.9 | 43.7 | 7.81
O=S(=O)(CCNCc1ccc(-c2ccc3ncnc(Nc4ccc(OCc5cccc(F)c5)c(Cl)c4)c3c2)o1)c1ccccc1 | 7.29 | 3.48 | 5.88 | 5.1 | 7.03 | 4.21 | 2.74 | 3.88 | 5.26 | 4.93 | 4.64 | 6 | 5.8 | 7.34 | -1.66 | 4.59 | 7.11 | 2.22 | 8.85 | 2.58
